Results taken from PubChem BioAssay (NCI).
About 83,000 compounds went through this panel and 20% of them were active in at least one assay; those are over-represented in the sample as a whole.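 A percent growth of 40 corresponds to 60% growth inhibition; 0 means no net growth; -100 means all cells died. Active threshold: below 10.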 Unmarked numbers belong to inactive results. Activity calls are given as the source filed them.

Test system: HOP-62 NSCLC
Test: NCI-60 one-dose screen, 48 h (100 = growth as untreated, 0 = no growth, -100 = all killed)
Settings: 10 µM unless noted

Row | SMILES | growth
1 | C[C@H](c1nc2ccc(C#N)cc2[nH]1)[C@H]1CC[C@H]2[C@@H]3CCC4=CC(=O)CC[C@]4(C)[C@H]3CC[C@]12C | 101%
2 | O=c1cc(C(F)(F)F)c2cc(-c3cc4ccccc4c(=O)o3)c(O)cc2o1 | 82.6%
3 | Nc1ccc(-c2ccncc2)cc1NC(=O)N1CCCC1 | 86.5%
4 | COc1cccc(-c2cn3nc(-c4cn(C)c5ccccc45)sc3n2)c1 | 96.5%
5 | CC(C)(C)c1ccc(S(=O)(=O)Oc2ccc(-c3sc4cc(OS(=O)(=O)c5ccc(C(C)(C)C)cc5)ccc4c3C(=O)c3ccc(OCCN4CCCCC4)cc3)cc2)cc1 | 90.8%
6 | CCN(CC)CCn1c2ccc(OC)cc2c2sc3cc(O)ccc3c(=O)c21 | 34.4%
7 | C=C1C(=O)O[C@H]2[C@H]1CC/C(COC(=O)NCc1ccc(Cn3c(=O)sn(-c4ccc(I)cc4)c3=O)cc1)=C\CC[C@@]1(C)O[C@@H]21 | 97.8%
8 | O=C(Nc1nc(Cl)nc(Nc2ccc(N3CCOCC3=O)cc2)n1)c1ccc(Cl)s1 | 97.6%
9 | COc1cc(OC)c2c(=O)c3c(CC=C(C)C)cc(OC)c(O)c3oc2c1 | 89.1%
10 | O=S(=O)(Nc1cc(Sc2nc3ccccc3s2)c(O)c2ccccc12)c1ccc2ccccc2c1 | 102%
11 | Nc1cccc(-c2ccc(COc3ccc(CC4SC(=O)NC4=O)cc3)cc2)c1 (stereo not drawn) | 48.4%
12 | COc1ccc(-c2nc(SCC(=O)Nc3nc4ccc(C)cc4s3)[nH]c(=O)c2C#N)cc1OC | 74.8%
13 | C=C1C(=O)O[C@@H]2C3C(=C(C)CC[C@@H]12)CC1O[C@]13C (stereo partly drawn) | 94.1% [6.75 µM]
14 | COc1cccc(CNc2c3ccccc3nc3ccccc23)c1OC | 51.2%
15 | Nc1c(Cl)cc(/C=C2\C=Cc3ccccc32)cc1Cl | 102%
16 | CSc1ccc2c3c(n(C[C@H](O)CO)c(=O)c2c1)-c1ccccc1C3=O | 21.5%
17 | COc1cc(-c2ccc[nH]2)[nH]c1/C=C1\N=C(C)C(CC(=O)OCC(C)(C)C)=C1C | -70.9% (active)
18 | Brc1ccc(Nc2nc(Nc3cnc4ccccc4c3)c3[nH]cnc3n2)cc1 | 64.6%
19 | CS(=O)(=O)Nc1cc(-c2ccc3ncnc(Nc4ccc(F)c(Cl)c4)c3c2)ccc1Cl | 64.7%
20 | CSc1ccc2c3c(n(CCCn4ccnc4)c(=O)c2c1)-c1ccccc1C3=O | 34.7%

Row | SMILES | growth
21 | O=C(/C=C/c1cn(-c2ccccc2)nc1-c1ccccc1)CCC(=O)NO | 93.3%
22 | O=C(/C=C/c1ccccc1)c1cccc2ccccc12 | 37.7%
23 | CCOC(=O)/C=C1\S/C(=N\Nc2cc(=O)[nH]c3ccc(Br)cc23)N(c2ccccc2)C1=O | 91.2%
24 | CC(=O)c1ccc(-n2cc(CN3CCN(c4cc5c(cc4F)c(=O)c(C(=O)O)cn5C4CC4)CC3)nn2)cc1 | 78.7%
25 | CS(=O)(=O)Nc1cc(-c2ccc3ncnc(Nc4ccc(OCc5ccccn5)c(Cl)c4)c3c2)cnc1Cl | 15.3%
26 | COc1ccc2c(c1)c(-c1nc(-c3ccc4ccccc4c3)cs1)cn2C | 90.4%
27 | CCOC(=O)c1c(C)nc2ccccc2c1/C=C/c1ccc(F)cc1 | 80.9%
28 | CC1(C)N=C(N)N=C(N)N1c1ccc(S(=O)(=O)Nc2nccs2)cc1 | 95.8%
29 | COC(=O)c1sccc1-c1cc(O)c(C(=O)Nc2ccccc2)s1 | 92.2%
30 | CCOC(=O)NC(=S)n1oc(=O)c2ccccc21 | 99.4%
31 | O=C1CCC(C(=O)N/N=C/c2cc(F)ccc2F)N1 (stereo not drawn) | 103%
32 | COc1ccccc1/C=C/C(=O)Nc1ccc(F)cc1 | 88.7%
33 | COc1ccc(/C=N/Nc2c3ccccc3nc3ccccc23)cc1 | 98%
34 | O=[N+]([O-])c1ccccc1Sc1ccccc1[N+](=O)[O-] | 92.8%
35 | C[C@@H]1CN(c2cnc(C(=O)Nc3cc(F)cc4cccnc34)cn2)C[C@H](C)N1 | 83.8%
36 | CC1(C)CC[C@]23CC[C@]4(C)[C@H](CC[C@@H]5[C@@]6(C)C/C(=C/O)C(=O)C(C)(C)[C@@H]6CC[C@]54C)[C@H]2[C@H]1OC3 | 102%
37 | c1cc(OCCCCCOc2cccc(-c3nc4ccccc4[nH]3)c2)cc(-c2nc3ccccc3[nH]2)c1 | 39.1%
38 | O=CN1N=C(c2cccc(Nc3ccnc4cc(Cl)ccc34)c2)CC1c1ccc(Cl)cc1 (stereo not drawn) | 24.2%
39 | COc1ccc(/C=C2\c3cc(OC)c(OC)c(OC)c3CC[C@@H]2O)cc1F | 32.6%

Test system: NCI-H460 lung
Test: as above
Settings: 10 µM unless noted

Row | SMILES | growth
40 | C[C@H](c1nc2ccc(C#N)cc2[nH]1)[C@H]1CC[C@H]2[C@@H]3CCC4=CC(=O)CC[C@]4(C)[C@H]3CC[C@]12C | 64%
41 | O=c1cc(C(F)(F)F)c2cc(-c3cc4ccccc4c(=O)o3)c(O)cc2o1 | 58.9%
42 | Nc1ccc(-c2ccncc2)cc1NC(=O)N1CCCC1 | 100%
43 | COc1cccc(-c2cn3nc(-c4cn(C)c5ccccc45)sc3n2)c1 | 101%
44 | CC(C)(C)c1ccc(S(=O)(=O)Oc2ccc(-c3sc4cc(OS(=O)(=O)c5ccc(C(C)(C)C)cc5)ccc4c3C(=O)c3ccc(OCCN4CCCCC4)cc3)cc2)cc1 | 104%
45 | CCN(CC)CCn1c2ccc(OC)cc2c2sc3cc(O)ccc3c(=O)c21 | 8.17% (active)
46 | C=C1C(=O)O[C@H]2[C@H]1CC/C(COC(=O)NCc1ccc(Cn3c(=O)sn(-c4ccc(I)cc4)c3=O)cc1)=C\CC[C@@]1(C)O[C@@H]21 | 91.9%
47 | O=C(Nc1nc(Cl)nc(Nc2ccc(N3CCOCC3=O)cc2)n1)c1ccc(Cl)s1 | 99.9%
48 | COc1cc(OC)c2c(=O)c3c(CC=C(C)C)cc(OC)c(O)c3oc2c1 | 99.2%
49 | O=S(=O)(Nc1cc(Sc2nc3ccccc3s2)c(O)c2ccccc12)c1ccc2ccccc2c1 | 99.7%
50 | Nc1cccc(-c2ccc(COc3ccc(CC4SC(=O)NC4=O)cc3)cc2)c1 (stereo not drawn) | 43.8%
51 | COc1ccc(-c2nc(SCC(=O)Nc3nc4ccc(C)cc4s3)[nH]c(=O)c2C#N)cc1OC | 100%
52 | C=C1C(=O)O[C@@H]2C3C(=C(C)CC[C@@H]12)CC1O[C@]13C (stereo partly drawn) | 101% [6.75 µM]
53 | COc1cccc(CNc2c3ccccc3nc3ccccc23)c1OC | 11.6%
54 | Nc1c(Cl)cc(/C=C2\C=Cc3ccccc32)cc1Cl | 112%
55 | CSc1ccc2c3c(n(C[C@H](O)CO)c(=O)c2c1)-c1ccccc1C3=O | 6.06% (active)
56 | COc1cc(-c2ccc[nH]2)[nH]c1/C=C1\N=C(C)C(CC(=O)OCC(C)(C)C)=C1C | -67.3% (active)
57 | Brc1ccc(Nc2nc(Nc3cnc4ccccc4c3)c3[nH]cnc3n2)cc1 | 65%
58 | CS(=O)(=O)Nc1cc(-c2ccc3ncnc(Nc4ccc(F)c(Cl)c4)c3c2)ccc1Cl | 44.7%
59 | CSc1ccc2c3c(n(CCCn4ccnc4)c(=O)c2c1)-c1ccccc1C3=O | 11.5%

Row | SMILES | growth
60 | O=C(/C=C/c1cn(-c2ccccc2)nc1-c1ccccc1)CCC(=O)NO | 113%
61 | O=C(/C=C/c1ccccc1)c1cccc2ccccc12 | 10.6%
62 | CCOC(=O)/C=C1\S/C(=N\Nc2cc(=O)[nH]c3ccc(Br)cc23)N(c2ccccc2)C1=O | 95.9%
63 | CC(=O)c1ccc(-n2cc(CN3CCN(c4cc5c(cc4F)c(=O)c(C(=O)O)cn5C4CC4)CC3)nn2)cc1 | 91.2%
64 | CS(=O)(=O)Nc1cc(-c2ccc3ncnc(Nc4ccc(OCc5ccccn5)c(Cl)c4)c3c2)cnc1Cl | 9.64% (active)
65 | COc1ccc2c(c1)c(-c1nc(-c3ccc4ccccc4c3)cs1)cn2C | 98.4%
66 | CCOC(=O)c1c(C)nc2ccccc2c1/C=C/c1ccc(F)cc1 | 81.7%
67 | CC1(C)N=C(N)N=C(N)N1c1ccc(S(=O)(=O)Nc2nccs2)cc1 | 104%
68 | COC(=O)c1sccc1-c1cc(O)c(C(=O)Nc2ccccc2)s1 | 104%
69 | CCOC(=O)NC(=S)n1oc(=O)c2ccccc21 | 101%
70 | O=C1CCC(C(=O)N/N=C/c2cc(F)ccc2F)N1 (stereo not drawn) | 101%
71 | COc1ccccc1/C=C/C(=O)Nc1ccc(F)cc1 | 102%
72 | COc1ccc(/C=N/Nc2c3ccccc3nc3ccccc23)cc1 | 99.5%
73 | O=[N+]([O-])c1ccccc1Sc1ccccc1[N+](=O)[O-] | 103%
74 | C[C@@H]1CN(c2cnc(C(=O)Nc3cc(F)cc4cccnc34)cn2)C[C@H](C)N1 | 88.9%
75 | CC1(C)CC[C@]23CC[C@]4(C)[C@H](CC[C@@H]5[C@@]6(C)C/C(=C/O)C(=O)C(C)(C)[C@@H]6CC[C@]54C)[C@H]2[C@H]1OC3 | 107%
76 | c1cc(OCCCCCOc2cccc(-c3nc4ccccc4[nH]3)c2)cc(-c2nc3ccccc3[nH]2)c1 | 6.73% (active)
77 | O=CN1N=C(c2cccc(Nc3ccnc4cc(Cl)ccc34)c2)CC1c1ccc(Cl)cc1 (stereo not drawn) | 19.3%
78 | COc1ccc(/C=C2\c3cc(OC)c(OC)c(OC)c3CC[C@@H]2O)cc1F | 13.8%
